In the library only some 8.8% were active in any assay of this set; here they are far more common.
KB-3-1 tox: qHTS assay for MDR1-selective chemotherapeutics: Primary screen using the parental adenocarcinoma cell KB-3-1 | 1.4% of 400,000 active | Potency, µM (doses to about 46.1 µM), most hits filed as cytotoxic | KB-3-1 viability, CellTiter-Glo ATP luminescence, 72 h; also: nearly all actives have a fitted effect of over 60% in size
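Cells are dispensed, compounds pinned in, plates held at 37 °C for 72 h, then CellTiter-Glo is added and luminescence read after 10 minutes. Cell line: parental KB-3-1 in phenol-red-free DMEM, 10% FBS.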
HT1080-NT tox: qHTS for induction of synthetic lethality in tumor cells producing 2HG: qHTS for the HT-1080-NT fibrosarcoma cell line. AID 686970, 2013. Potency, µM (highest dose often 46.1 µM), hits mostly cytotoxic. 1.6% of 360,000 active. HT-1080-NT fibrosarcoma viability, CellTiter-Glo ATP luminescence, 48 h;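 also: NT is the 2HG producing partner of a matched IDH1 knockdown line; nearly all actives have a fitted effect of over 55% in size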
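Compounds were tested in concentration-response format on HT-1080-NT cells for 48 hours at 37 degrees C. Cell viability came from CellTiter-Glo luminescence; curves were classified by r2, response magnitude and activity.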
IL1B secr inh: qHTS for Inhibitors of Inflammasome Signaling: IL-1-beta AlphaLISA Primary Screen. THP-1 LPS/ATP IL-1B secretion, AlphaLISA, 16 h; active compounds read low. activity change, % at 57.5 µM. 4.7% of 360,000 active. AID 743279, 2014; in the data active = activity change below about -50%; inconclusive = mostly about -30% to -49%
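Secreted IL-1B measured by AlphaLISA bead assay after 16 h compound exposure of THP-1 cells; compounds (final up to 57.5 uM) added 1 h before LPS (250 ng/mL) and ATP (1.25 mM) stimulation; lower signal means less secretion.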
HT1080 IDH1KD tx: qHTS for induction of synthetic lethality in tumor cells producing 2HG: qHTS for the HT-1080-IDH1KD cell line; HT-1080 IDH1 knockdown viability, ATP luminescence, 48 h; Potency, µM (top dose mostly 46.1 µM), usual class: cytotoxic; AID 686971, 2013; 2% of 360,000 active
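Viability of IDH1-knockdown HT-1080 fibrosarcoma cells was assessed by CellTiter-Glo after 48 h at 37 °C with titrated compound; concentration-effect curves were classified by fit quality and response size.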
KB-V1 cytotox: qHTS assay for MDR1-selective chemotherapeutics: Primary screen using the drug-selected MDR subline cells KB-V1; Potency, µM (series often up to 46.1 µM), most hits filed as cytotoxic; KB-V1 MDR cells viability, CellTiter-Glo, 72 h; 3.4% of 400,000 active; also: nearly all actives have a fitted effect of over 60% in size
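Readout: CellTiter-Glo luminescence, 10 min after addition. Cells: KB-V1 MDR subline, 72 h at 37 degrees C with compound. Analysis: corrected, normalized data fitted to concentration-effect curves.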
Each line names hits and unclear results; the compound was inactive in the other large screens. Unless noted, calls follow the shape of the dose curve; as a rule, active = well fitted curve in the direction sought with a large enough effect; inconclusive = small, poorly fitted or top-dose-only effect, or another doubt; inactive = no such curve, though single readings can be large; an effect the other way counts as inactive or inconclusive.

Cc1ccc2cc(C#N)c(NCCNC(=S)NCCCN(C)C)nc2c1C	HT1080-NT tox 21µM, IL1B secr inh inconclusive, HT1080 IDH1KD tx inconclusive
CCCCC(CC)Cn1c(O)c(/C=C2\C=NN=C2c2ccccc2)sc1=S (stereo not drawn)	KB-3-1 tox inconclusive, IL1B secr inh -104, KB-V1 cytotox inconclusive
CCOC(=O)c1c(N)sn(-c2ccccc2)c1=S	none
CC(C)C(c1nnnn1C1CCCCC1)N1CCc2ccccc2C1 (stereo not drawn)	HT1080-NT tox inconclusive, IL1B secr inh -79, KB-V1 cytotox inconclusive
O=C(O)c1cccc(Cn2c(Cl)c(/C=N/NC(=O)c3ccccc3Cl)sc2=O)c1	none
Cc1c(C)n(Cc2ccccc2)c2ccc(C(=O)NCC(C)c3ccccc3)cc12 (stereo not drawn)	none (no result: HT1080-NT tox, IL1B secr inh, HT1080 IDH1KD tx)
CC(=O)/C=C1/C(=O)Nc2ccccc21	KB-3-1 tox inconclusive, HT1080-NT tox inconclusive, HT1080 IDH1KD tx inconclusive
COc1ccc(S(=O)(=O)NCc2cccnc2)cc1NC(=O)c1ccc(Cl)cc1	KB-V1 cytotox inconclusive
CC(=O)c1c(C)[nH]c(C(=O)Nc2cccc(S(=O)(=O)N3CCCC3)c2)c1C	KB-3-1 tox inconclusive
Cc1cc(C)cc(C(=O)NC(CC(N)=O)c2ccc(NC3CCCCC3)c([N+](=O)[O-])c2)c1 (stereo not drawn)	KB-V1 cytotox inconclusive
CC[n+]1c(/C=C2\Sc3ccccc3N2C)ccc2cccc(C)c21	KB-3-1 tox 0.461µM, HT1080-NT tox 13µM, IL1B secr inh -99.6, HT1080 IDH1KD tx 10.3µM, KB-V1 cytotox 16.4µM
O=C(CSc1nc2cc(Cl)ccc2s1)NC1CCCc2ccccc21 (stereo not drawn)	KB-V1 cytotox 16µM
O=C(c1cc2ccccc2o1)N1CCN(CCOc2ccccc2)CC1	none
O=C(Cc1ccc(F)cc1)Nc1nc(-c2ccc(F)c(F)c2)cs1	KB-3-1 tox inconclusive, IL1B secr inh inconclusive
Cc1ccc(COC[C@H](CC(C)C)N2CCN(C(=O)c3cccc(C(F)(F)F)c3)CCC2=O)cc1	HT1080-NT tox inconclusive, HT1080 IDH1KD tx inconclusive, KB-V1 cytotox inconclusive
CCN(CC)CCCNC(=O)Cn1c(-c2cccs2)cc2cc(Cl)ccc21	none (no result: HT1080-NT tox, IL1B secr inh, HT1080 IDH1KD tx)
O=C(NCCCN1CCOCC1)C(=O)N/N=C/c1c2ccccc2cc2ccccc12	KB-3-1 tox 5.8µM, HT1080-NT tox inconclusive, HT1080 IDH1KD tx inconclusive, KB-V1 cytotox 10µM
Cc1ccc2nc(C(=O)N3CCc4c([nH]c5ccccc45)C3c3ccccn3)cn2c1 (stereo not drawn)	IL1B secr inh -59
CCOC(=O)c1c(C)oc2nc(C)nc(NCCc3ccc(SC)cc3)c12	none (no result: HT1080-NT tox, IL1B secr inh, HT1080 IDH1KD tx)
Cn1cnnc1SC1c2cccc3cccc(c23)C1NS(=O)(=O)c1ccccc1 (stereo not drawn)	none
CCN1C(=O)[C@H]2[C@@H](c3ccc(-c4ccc(F)cc4)c(OC)c3)N[C@@](Cc3ccccc3)(C(=O)OC)[C@H]2C1=O	KB-3-1 tox inconclusive, IL1B secr inh -62
COc1ccc(CNC(=O)c2cc(-c3ccc(C)c(C)c3)n[nH]2)cc1	none (no result: HT1080-NT tox, IL1B secr inh, HT1080 IDH1KD tx)
Cc1ccc(CNCC(O)(c2ccccc2)c2ccc(F)cc2)cc1 (stereo not drawn)	KB-V1 cytotox 18µM
COc1cc2ccccc2cc1C(=O)Nc1ccc(C)cn1	none
COCC(C)OC(=O)C(C#N)c1nc2ccccc2nc1N1CCN(Cc2ccccc2)CC1 (stereo not drawn)	IL1B secr inh -55.9, KB-V1 cytotox inconclusive
CCc1c(-c2ccccc2F)ncn1Cc1cccc(-c2ccccc2)c1	KB-3-1 tox inconclusive, HT1080-NT tox 16µM, HT1080 IDH1KD tx 8.2µM, KB-V1 cytotox inconclusive
CCC(C)OC(=O)c1[nH]c2c(c1C)C(=O)CC(c1ccc(N(C)C)cc1)C2 (stereo not drawn)	KB-3-1 tox inconclusive, HT1080-NT tox inconclusive, HT1080 IDH1KD tx 23.1µM, KB-V1 cytotox inconclusive
CCOC(=O)c1c(C)[nH]c(C(=O)COC(=O)c2oc3ccc(OC)cc3c2C)c1C	KB-3-1 tox 16µM, KB-V1 cytotox 10µM
COc1ccccc1/C=C/C(C)=O	none
CC1=Nc2cc(C(=O)NC3CCC(C)CC3)ccc2Sc2c(C)ccc(C)c21 (stereo not drawn)	KB-3-1 tox 0.52µM, KB-V1 cytotox 0.26µM (no result: HT1080-NT tox, IL1B secr inh, HT1080 IDH1KD tx)
O=C(NNC(=O)c1ccc(F)cc1F)c1ccc(-n2cnnn2)cc1	none
O=C(NCC1CC1)C1(C(F)(F)F)C/C(=C\Cc2ccccc2)CCCO1 (stereo not drawn)	none
Cn1c(SCC(=O)Nc2sccc2C#N)nnc1C1CC1	none
CCOc1ccc(/C=C(\C)C(=O)c2c(C)cc(C)[nH]c2=O)cc1	none
Cc1ccc(-c2cnc(SCC(=O)N3CCCc4ccccc43)n2C)cc1	IL1B secr inh -50
CC1CCCN(CCCNC(=O)c2ccc3c(c2)N(Cc2ccc(F)cc2)C(=O)c2ccccc2S3=O)C1 (stereo not drawn)	HT1080-NT tox inconclusive, IL1B secr inh -58, HT1080 IDH1KD tx inconclusive
COc1ccc(NCc2nn(CC(=O)c3ccc(Br)cc3)c3[n+]2CCCCC3)cc1	IL1B secr inh inconclusive
COc1ccc(-c2[nH]c3ccccc3c2SCCN)cc1	IL1B secr inh -59
O=S(=O)(Nc1cccc2ncccc12)c1cccs1	KB-3-1 tox inconclusive, IL1B secr inh -63.7, HT1080 IDH1KD tx inconclusive, KB-V1 cytotox inconclusive
O=C(CN(c1cccc(C(F)(F)F)c1)S(=O)(=O)c1ccccc1)Nc1cccc(Cl)c1	KB-V1 cytotox inconclusive (no result: HT1080-NT tox, IL1B secr inh, HT1080 IDH1KD tx)
CC1(C)C2CCC1(CS(=O)(=O)Nc1ccccc1)C(=O)C2 (stereo not drawn)	none
Cc1ccc(Cl)cc1-c1cc(C(=O)NCc2cccc(Cl)c2)[nH]n1	HT1080-NT tox inconclusive, IL1B secr inh -50.7, HT1080 IDH1KD tx inconclusive
O=C(CN1c2ccccc2Sc2ccccc21)NNC(=O)Nc1ccc(Cl)c(Cl)c1	HT1080-NT tox 20.6µM, IL1B secr inh -92.0, HT1080 IDH1KD tx inconclusive
CC(=O)Oc1ccc(C(=O)Nc2ccccc2NC(=O)c2ccc(OC(C)=O)cc2)cc1	none
Cc1nc(-c2ccccc2)nc2[nH]c(=O)n(-c3ccccc3)c(=O)c12	KB-3-1 tox inconclusive, KB-V1 cytotox 21µM
Cc1ccc(/C(=N\O)c2oc3c(C)c4oc(=O)cc(C)c4cc3c2C)cc1	KB-3-1 tox inconclusive, HT1080-NT tox inconclusive, HT1080 IDH1KD tx 23µM, KB-V1 cytotox inconclusive
CCN1CCN(Cc2ccc(NC(=O)c3ccc(C)c(NC(=O)c4ccc5n[nH]nc5c4)c3)cc2C(F)(F)F)CC1	none
CC(C)C[C@@H](COCc1ccc(C(F)(F)F)cc1)N1CCN(C(=O)c2ccc(C(F)(F)F)cc2)CCC1=O	KB-3-1 tox inconclusive, HT1080-NT tox inconclusive, IL1B secr inh -76, HT1080 IDH1KD tx inconclusive
Cc1ccc2cc(CN(CCN(C)C)C(=S)Nc3ccccc3)c(=O)[nH]c2c1C	KB-3-1 tox inconclusive, IL1B secr inh -85
CC(C)CCn1c(O)c(N=NC(=O)c2ccco2)c2ccccc21	KB-V1 cytotox 13µM
COC(=O)CCSc1nc(N2CCOCC2)c2c(c1C#N)CC(C)(C)OC2	none
